# Results taken from PubChem BioAssay.
# Active and inactive are the calls of the source.
# Tests used:
# [1] = system: Plasmodium falciparum Sir2 (PF13_0152, Sir2A); experiment: pfSir2 binders on small-molecule microarrays, primary screen, biochemical, small-molecule microarray, 635 nm fluorescence (AID 1098); conditions: small-molecule microarray binding, fluorescence 635 nm; higher = more signal;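 note: score merges spot fluorescence intensity with its signal-to-noise ratio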
# [2] = small-molecule microarray binders of probe aDKK1, primary screen, biochemical, biotinylated probe, 635/667 nm fluorescence (AID 1099); conditions: higher = more signal;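 note: score merges 667nm spot fluorescence with signal to noise across triplicate slides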
# [3] = small-molecule microarray binders of probe aCHRDL2, primary screen, biochemical, biotinylated probe, 635/667 nm fluorescence (AID 1100); conditions: higher = more signal
# [4] = splicing luciferase reporter signal modulators, primary screen, spliceosome inhibition project, cell-based, HEK293, splice +/- reporter (AID 1101); conditions: luminescence, 24 h, higher = more signal, called active from +8 up or from −8 down;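 note: HEK293 cells carrying a splicing-competent luciferase reporter gene; test concentration not given here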
# [5] = biological target: Fibroblast growth factor 10 (Homo sapiens) (UniProt O15520); experiment: FGF10 binders on small-molecule microarrays, primary screen, biochemical, small-molecule microarray, 635 nm fluorescence (AID 1102); conditions: FGF10 binding, fluorescence 635 nm, higher = more signal
# [6] = system: glycogen synthase kinase-3 (GSK3A per assay name; protocol says GSK3B); experiment: GSK3 binders on small-molecule microarrays, primary screen, biochemical, small-molecule microarray, 635 nm fluorescence, GSK3A (AID 1103); conditions: small-molecule microarray binding, fluorescence 635 nm; higher = more signal; note: the record names both GSK3A and GSK3B
# [7] = biological target: Epidermal growth factor receptor (Homo sapiens) (UniProt P00533); experiment: EGFR binders on small-molecule microarrays, primary screen, biochemical, small-molecule microarray, 635 nm fluorescence (AID 1104); conditions: EGFR binding, higher = more signal;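 note: score merges 667 nm emission intensity with spot signal to noise over triplicate slides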
# [8] = biological target: Follistatin-related protein 3 (Homo sapiens) (UniProt O95633); experiment: FSTL3 binders on small-molecule microarrays, primary screen, biochemical, small-molecule microarray, 635 nm fluorescence (AID 1105); conditions: FSTL3 binding, higher = more signal;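 note: score merges emission near 667 nm and signal to noise per printed spot across three slides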
# [9] = biological target: Dickkopf-related protein 1 (Homo sapiens) (UniProt O94907); experiment: DKK1 binders on small-molecule microarrays, primary screen, biochemical, small-molecule microarray, 635 nm fluorescence scan (AID 1106); conditions: DKK1 binding, higher = more signal;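 note: score merges emission near 667 nm with signal to noise over three replicate slides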
# [10] = system: Inhibin beta A chain (activin A); experiment: INHBA (activin A) binders on microarrays, primary screen, biochemical, small-molecule microarray, 635 nm fluorescence scan (AID 1107); conditions: small-molecule microarray binding, higher = more signal;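 note: mouse activin A protein probed at 4.33 µg/mL on printed slides; score merges bound-protein fluorescence near 667 nm with spot signal-to-noise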
# [11] = system: Human papillomavirus type 1a protein E7 (residues 44-93); experiment: HPV1a E7 fragment binders on microarrays, primary screen, biochemical, small-molecule microarray, residues 44-93, 635 nm fluorescence (AID 1108); conditions: small-molecule microarray binding, fluorescence 635 nm; higher = more signal;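 note: E7 fragment applied at 1 µg/mL in TBST for 1 h at 4 C; score combines spot fluorescence with its signal to noise ratio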
# [12] = modulators of HCV replicon luciferase signal, primary screen, HCV replication inhibitor project, Huh7 cells, luciferase reporter (AID 1109); conditions: 48 h, higher = more signal;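 note: huh7 hepatoma cells harbouring a luciferase neomycin HCV replicon reporter; luciferase luminescence as measure of HCV replicon replication; test concentration not given here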
# [13] = biological target: Left-right determination factor 2 (Homo sapiens) (UniProt O00292); experiment: LEFTY2 binders on small-molecule microarrays, primary screen, biochemical, small-molecule microarray, 635 nm fluorescence scan (AID 1110); conditions: LEFTY2 binding, higher = more signal
# [14] = biological target: Calmodulin-1 (Homo sapiens) (UniProt P0DP23); experiment: CALM1 binders on microarrays, EGTA buffer, profiling panel, biochemical, small-molecule microarray, Cy5-labelled CALM1 (AID 1111); conditions: Cy5-CALM1 binding fluorescence, higher = more signal;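 note: labelled calmodulin applied in Tris saline Tween buffer holding calcium plus EGTA and DTT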
# [15] = biological target: Calmodulin-1 (Homo sapiens) (UniProt P0DP23); experiment: calcium-bound CALM1 binders on microarrays, profiling panel, artefact control for SMM control-protein annotation, biochemical, small-molecule microarray, Cy5-labelled CALM1, plus calcium (AID 1112); conditions: Cy5-CALM1 binding fluorescence, higher = more signal;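 note: score merges spot fluorescence with signal to noise from triplicate slides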
# [16] = small-molecule microarray binders of probe aWnt5a, primary screen, biochemical, biotinylated probe, 635/667 nm fluorescence (AID 1113); conditions: higher = more signal;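 note: score merges 667 nm fluorescence intensity with signal-to-noise per printed feature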
# [17] = small-molecule microarray binders of probe aShh, primary screen, biochemical, biotinylated probe, 635/667 nm fluorescence (AID 1114); conditions: higher = more signal;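 note: probe is biotin-labelled aShh protein from a stem cell growth factor screen; measures binding of labelled protein to compounds printed on the slide; score merges feature fluorescence at 667 nm with signal-to-noise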
# [18] = small-molecule microarray binders of probe aNog, primary screen, biochemical, biotinylated probe, 635/667 nm fluorescence (AID 1115); conditions: higher = more signal;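 note: probe is biotinylated aNog protein used at 0.15 µg/mL for 1 h at 4 C; z-score combines 667 nm fluorescence of each spot with its signal to noise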
# [19] = biological target: Torsin-1A-interacting protein 1 (Homo sapiens) (UniProt Q5JTV8); experiment: LAP1 binders from COS7 cell lysate, primary screen, small-molecule microarray, 635/667 nm fluorescence (AID 1116); conditions: COS7-hLAP1 lysate binding, 635 nm fluorescence, higher = more signal
# [20] = biological target: Alpha-bungarotoxin (Bungarus multicinctus) (UniProt P60615); experiment: alpha-bungarotoxin binders on microarray, profiling panel, artefact control for SMM control protein annotation, biochemical, small-molecule microarray, Alexa647 label, 635/667 nm fluorescence (AID 1117); conditions: alpha-BTX-A647 binding fluorescence, higher = more signal
# Sequence of Alpha-bungarotoxin (Bungarus multicinctus) (P60615 whole entry, looked up): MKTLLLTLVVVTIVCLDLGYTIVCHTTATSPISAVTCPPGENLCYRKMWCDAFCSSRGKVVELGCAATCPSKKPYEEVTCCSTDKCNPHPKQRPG
# Sequence of Follistatin-related protein 3 (Homo sapiens) (O95633 whole entry, looked up): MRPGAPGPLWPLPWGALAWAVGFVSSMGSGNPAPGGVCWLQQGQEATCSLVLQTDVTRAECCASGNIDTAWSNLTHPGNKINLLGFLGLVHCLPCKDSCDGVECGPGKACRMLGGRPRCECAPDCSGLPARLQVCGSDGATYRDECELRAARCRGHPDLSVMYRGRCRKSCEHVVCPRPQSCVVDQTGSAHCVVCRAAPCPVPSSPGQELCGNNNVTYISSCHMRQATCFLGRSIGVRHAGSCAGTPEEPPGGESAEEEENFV
# Sequence of Fibroblast growth factor 10 (Homo sapiens) (O15520 whole entry, looked up): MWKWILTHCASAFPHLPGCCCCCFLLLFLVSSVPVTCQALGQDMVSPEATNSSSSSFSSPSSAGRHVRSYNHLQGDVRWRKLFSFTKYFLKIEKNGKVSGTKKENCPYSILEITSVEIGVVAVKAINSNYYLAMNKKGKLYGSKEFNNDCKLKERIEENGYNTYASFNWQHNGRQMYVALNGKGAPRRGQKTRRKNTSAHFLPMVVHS
# Sequence of Dickkopf-related protein 1 (Homo sapiens) (O94907 whole entry, looked up): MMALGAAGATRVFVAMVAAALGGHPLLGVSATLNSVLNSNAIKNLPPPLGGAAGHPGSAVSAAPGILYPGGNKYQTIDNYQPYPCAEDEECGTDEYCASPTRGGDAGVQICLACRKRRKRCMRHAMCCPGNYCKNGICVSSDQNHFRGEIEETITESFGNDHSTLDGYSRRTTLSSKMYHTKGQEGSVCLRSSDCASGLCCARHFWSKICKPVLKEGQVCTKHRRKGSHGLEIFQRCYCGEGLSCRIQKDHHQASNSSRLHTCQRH
# Sequence of Torsin-1A-interacting protein 1 (Homo sapiens) (Q5JTV8 whole entry, looked up): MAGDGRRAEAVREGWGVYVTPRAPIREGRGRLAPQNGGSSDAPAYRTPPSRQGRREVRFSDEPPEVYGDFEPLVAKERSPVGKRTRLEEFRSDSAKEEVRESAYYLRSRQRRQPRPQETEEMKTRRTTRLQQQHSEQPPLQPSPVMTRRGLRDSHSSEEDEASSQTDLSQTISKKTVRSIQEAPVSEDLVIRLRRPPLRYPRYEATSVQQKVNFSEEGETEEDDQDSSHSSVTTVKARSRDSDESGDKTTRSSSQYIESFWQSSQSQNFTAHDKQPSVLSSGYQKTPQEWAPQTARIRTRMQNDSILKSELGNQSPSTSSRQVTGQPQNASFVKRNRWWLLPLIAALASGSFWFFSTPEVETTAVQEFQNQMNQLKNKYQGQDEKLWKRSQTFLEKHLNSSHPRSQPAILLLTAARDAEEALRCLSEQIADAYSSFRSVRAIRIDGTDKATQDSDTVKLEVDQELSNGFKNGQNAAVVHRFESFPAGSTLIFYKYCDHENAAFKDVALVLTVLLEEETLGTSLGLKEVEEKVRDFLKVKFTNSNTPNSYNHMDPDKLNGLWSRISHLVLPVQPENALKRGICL
# Sequence of Epidermal growth factor receptor (Homo sapiens) (P00533 whole entry, looked up): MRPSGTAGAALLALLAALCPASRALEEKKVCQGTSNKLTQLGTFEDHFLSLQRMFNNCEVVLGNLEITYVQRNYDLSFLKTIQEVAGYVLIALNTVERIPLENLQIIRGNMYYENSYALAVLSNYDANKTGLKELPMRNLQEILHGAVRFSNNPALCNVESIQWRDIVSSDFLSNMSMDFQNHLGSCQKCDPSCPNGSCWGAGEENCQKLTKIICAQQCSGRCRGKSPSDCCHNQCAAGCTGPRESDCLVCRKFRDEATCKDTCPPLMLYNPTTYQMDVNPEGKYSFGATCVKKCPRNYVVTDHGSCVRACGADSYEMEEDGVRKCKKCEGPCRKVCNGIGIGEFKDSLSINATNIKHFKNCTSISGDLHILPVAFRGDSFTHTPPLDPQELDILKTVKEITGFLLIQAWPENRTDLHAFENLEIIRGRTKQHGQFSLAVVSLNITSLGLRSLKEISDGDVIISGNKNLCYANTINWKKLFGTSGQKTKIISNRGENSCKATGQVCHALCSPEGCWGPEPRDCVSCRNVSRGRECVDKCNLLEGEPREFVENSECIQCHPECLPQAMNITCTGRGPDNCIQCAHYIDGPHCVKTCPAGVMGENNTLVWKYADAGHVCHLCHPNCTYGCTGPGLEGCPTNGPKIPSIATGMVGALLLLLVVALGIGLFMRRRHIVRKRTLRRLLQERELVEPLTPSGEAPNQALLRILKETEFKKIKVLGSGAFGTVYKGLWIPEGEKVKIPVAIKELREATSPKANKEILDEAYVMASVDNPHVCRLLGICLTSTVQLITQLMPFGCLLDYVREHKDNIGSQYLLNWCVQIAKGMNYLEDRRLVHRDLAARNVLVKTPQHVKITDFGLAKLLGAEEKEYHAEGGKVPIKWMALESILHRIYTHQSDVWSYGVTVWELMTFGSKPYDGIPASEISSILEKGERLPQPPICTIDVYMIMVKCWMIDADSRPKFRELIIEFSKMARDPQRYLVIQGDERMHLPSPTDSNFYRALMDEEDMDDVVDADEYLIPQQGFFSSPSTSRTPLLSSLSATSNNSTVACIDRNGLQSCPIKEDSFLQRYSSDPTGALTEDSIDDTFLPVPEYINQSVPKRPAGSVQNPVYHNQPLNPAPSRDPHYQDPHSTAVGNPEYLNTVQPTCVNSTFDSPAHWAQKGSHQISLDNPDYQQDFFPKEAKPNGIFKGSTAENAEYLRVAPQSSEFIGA
# Sequence of Left-right determination factor 2 (Homo sapiens) (O00292 whole entry, looked up): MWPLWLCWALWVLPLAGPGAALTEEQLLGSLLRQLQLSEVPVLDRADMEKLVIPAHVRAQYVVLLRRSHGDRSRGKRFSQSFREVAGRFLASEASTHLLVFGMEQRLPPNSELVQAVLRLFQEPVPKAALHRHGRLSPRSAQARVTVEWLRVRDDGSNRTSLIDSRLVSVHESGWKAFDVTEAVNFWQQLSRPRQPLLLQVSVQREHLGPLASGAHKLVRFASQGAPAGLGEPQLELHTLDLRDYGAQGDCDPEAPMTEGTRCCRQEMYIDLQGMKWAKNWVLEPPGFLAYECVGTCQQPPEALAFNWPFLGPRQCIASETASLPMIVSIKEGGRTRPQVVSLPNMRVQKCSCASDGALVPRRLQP
SMILES,composite z-score [1],composite z-score [2],composite z-score [3],z-score [4],composite z-score [5],composite z-score [6],composite z-score [7],composite z-score [8],composite z-score [9],composite z-score [10],composite z-score [11],z-score [12],composite z-score [13],composite z-score [14],composite z-score [15],composite z-score [16],composite z-score [17],composite z-score [18],composite z-score [19],composite z-score [20]
CCCCc1nc2c(c3c1C[C@H](C)OC3)CN(CCC(C)C)CC2,0.956,-0.0466,-0.47,-0.0873 (inactive),0.627,1.25,0.488,1.26,0.562,0.0968,1.23,-0.953,0.893,-0.0635,-0.747,-0.0704,-0.164,0.372,0.089,0.595
CCCNC(=O)OC[C@H]1O[C@H](CCON=CC[C@@H]2C=C[C@H](OC(C)=O)[C@@H](COC(C)=O)O2)C=C[C@@H]1Oc1ccc(OC)cc1,0.46,-0.0927,-0.412,0.599 (inactive),0.817,0.524,0.492,0.759,0.537,0.434,0.791,0.0229,0.667,-0.625,-0.867,-0.0718,-0.442,-0.267,0.444,0.945
Cc1ccc(C2CC=C(C(=O)O)CN2S(=O)(=O)c2ccc(C)cc2)cc1 (stereo not given),1.3,0.135,0.665,-0.16 (inactive),0.31,0.834,0.201,0.338,0.0374,0.584,1.35,0.602,-0.403,0.189,0.15,0.0018,-0.271,0.241,0.743,0.802
CCCC[C@@H]1C[C@H]1[C@@H](NS(=O)(=O)c1cccc2cccnc12)c1ccc(-c2ccccc2)cc1,-0.383,0.583,1.09,1.19 (inactive),0.0068,-0.356,-1.26,-0.417,-0.475,0.76,0.97,-0.122,-0.732,0.691,1.23,0.138,-0.01,1.31,0.0258,0.231
O=C(NN=C1C[C@@H](O)[C@@H](O)[C@@H]2[C@@H]3C(=O)N(c4ccc(F)cc4F)C(=O)[C@@H]3CC[C@@H]12)OCc1ccccc1,0.328,-0.269,-0.232,0.464 (inactive),-0.0739,-0.0799,0.452,0.297,0.092,-0.103,0.782,-0.769,0.312,-0.0007,-0.226,0.0354,-0.0553,-0.562,0.547,0.736
C#CCCCON=C1C[C@@H](O)[C@@H](O)[C@@H]2[C@@H]3C(=O)N(Cc4ccccc4)C(=O)[C@@H]3CC[C@H]12,1.43,-0.369,-0.417,-0.658 (inactive),0.388,0.147,1.03,0.29,0.525,0.269,0.154,-1.08,0.451,-0.0441,-0.273,-0.154,-0.138,-0.0245,0.28,0.234
CN1C(=O)C2C=CC(C(O)C(c3ccccc3)c3ccccc3)N(NC(=O)OC(C)(C)C)C2C1=O (stereo not given),1.46,1.21,1.22,1.71 (inactive),1.03,1.12,0.341,1.24,0.452,-0.109,1.32,-0.527,-0.0483,2.75,1.09,0.306,0.915,2.09,2.59,2.04
CCOC(=O)[C@H](CC(C)C)NC(=O)CCC1CC(OC(=O)NCc2cccc3ccccc23)CC2(CCCC(COC(=O)NCCN3CCOCC3)O2)O1 (stereo not given in full),0.608,-0.265,-0.668,-0.746 (inactive),0.763,1.28,0.416,0.707,0.652,0.209,1.26,-0.814,0.444,0.144,-0.854,-0.176,-0.0605,-0.261,0.217,0.548
CO[C@H]1COC(=O)[C@H](C)NC(=O)[C@@H](C)COC(=O)CC=C[C@@H]1C,1.38,-0.369,-0.786,-0.794 (inactive),0.63,0.857,0.767,0.0078,0.829,-0.249,-0.0574,-0.504,0.348,-0.239,-0.514,0.0502,0.432,0.131,0.687,0.53
CCCCC(=C=CC[C@H](O)c1ccccc1OCCO)C[C@H](O)COCc1ccccc1,1.45,-0.001,0.309,-0.139 (inactive),0.0624,-0.285,-0.792,-0.349,-0.355,0.778,-0.156,-1.92,-0.233,1.22,0.768,-0.124,-0.138,0,1.65,1.04
COc1ccccc1CN1C(=O)c2ccccc2[C@@H](C(=O)NCC(F)(F)F)[C@@H]1c1ccc(CO)cc1,1.68,-0.139,0.245,-0.14 (inactive),0.956,0.715,0.0304,0.941,0.0666,0.218,1.44,-1.26,-0.155,0.313,0.229,-0.107,0.0446,-0.425,0.488,0.472
